The panel holds about 83,000 compounds, 20% with a hit somewhere; the sample as a whole holds those more often.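 A percent growth of 40 corresponds to 60% growth inhibition; 0 means no net growth; -100 means all cells died. Active threshold: below 10.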 Active and inactive are the calls of the source.
What was measured:
Assay in all cases: NCI-60 one-dose screen, 48 h (100 = growth as untreated, 0 = no growth, -100 = all killed)
Settings in all cases: 10 µM
SK-MEL-2 melanoma = system: SK-MEL-2 melanoma
EKVX NSCLC = system: EKVX NSCLC
UO-31 renal = system: UO-31 renal
TK-10 renal = system: TK-10 renal
ACHN renal = system: ACHN renal
A498 renal = system: A498 renal
CCRF-CEM leukemia = system: CCRF-CEM leukemia
MOLT-4 leukemia = system: MOLT-4 leukemia
CAKI-1 renal = system: CAKI-1 renal
SN12C renal = system: SN12C renal

Measured: growth

Cc1ccc([N+](=O)[O-])c(C(=O)Nc2ccc(-c3ccc4c(c3)NC(=O)/C4=C\c3ccc[nH]3)cc2)c1
inactive: SK-MEL-2 melanoma 75.5% | EKVX NSCLC 25.7% | UO-31 renal 76.6% | TK-10 renal 105% | ACHN renal 66.4% | A498 renal 134% | CCRF-CEM leukemia 22.1% | MOLT-4 leukemia 14.1%

COc1ccc2[nH]c(=O)c(CSc3ccc(Nc4nccc(-c5ccc(Cl)cc5)n4)cc3)cc2c1
inactive: SK-MEL-2 melanoma 94.3% | EKVX NSCLC 86.8% | UO-31 renal 85.5% | TK-10 renal 124% | ACHN renal 90.3% | CAKI-1 renal 76.3% | A498 renal 141% | CCRF-CEM leukemia 96.7% | MOLT-4 leukemia 84.4%

COc1cc(NC(=O)CSc2nnc(-c3ccc4nc(-c5ccc(Cl)cc5)[nH]c4c3)o2)cc(OC)c1OC
inactive: SK-MEL-2 melanoma 93.4% | EKVX NSCLC 93.1% | UO-31 renal 63.8% | TK-10 renal 116% | ACHN renal 66.1% | CAKI-1 renal 67.8% | A498 renal 121% | CCRF-CEM leukemia 26.7% | MOLT-4 leukemia 25.1%

COc1ccc(C(=O)Nc2sc3c(c2C#N)CCC(=O)C3)cc1C(F)(F)F
inactive: TK-10 renal 15.1% | A498 renal 63.3%
active: SK-MEL-2 melanoma -17.6% | EKVX NSCLC -0.293% | UO-31 renal -18.2% | ACHN renal -29.9% | CAKI-1 renal -28.1% | CCRF-CEM leukemia 5.05% | MOLT-4 leukemia 3.42%

COc1cc(NC(=O)c2cc(-c3ccc(F)cc3F)ccc2O)cc(OC)c1OC
inactive: EKVX NSCLC 50% | TK-10 renal 33% | ACHN renal 55.9% | CAKI-1 renal 30.6% | CCRF-CEM leukemia 25.6% | MOLT-4 leukemia 10.6%
active: SK-MEL-2 melanoma -5.57% | UO-31 renal 9.27% | A498 renal -1.46%

O=C(c1ccc(O)cc1)C1[C@H](c2ccccc2Br)[C@@H](c2ccccc2)NC12C(=O)Nc1ccc(Br)cc12 (stereo not given in full)
inactive: SK-MEL-2 melanoma 38.1% | SN12C renal 15.1% | UO-31 renal 35.8% | ACHN renal 37.9% | CAKI-1 renal 24.1% | A498 renal 80.5% | CCRF-CEM leukemia 31.4% | MOLT-4 leukemia 11%

C/C(=C\CSc1ccccc1C(=O)O)CCCC(C)CCCC(C)CCCC(C)C (stereo not given)
inactive: UO-31 renal 49.5% | TK-10 renal 87.7% | ACHN renal 37.5% | CAKI-1 renal 45.1% | A498 renal 97.4% | CCRF-CEM leukemia 29.8% | MOLT-4 leukemia 16.3%
active: SK-MEL-2 melanoma -12%

O=c1[nH][nH]c(Nc2ccccc2)c1N=Nc1ccc(F)cc1
inactive: SK-MEL-2 melanoma 94.1% | UO-31 renal 66.2% | TK-10 renal 94.5% | ACHN renal 86.2% | CAKI-1 renal 59.3% | A498 renal 110% | CCRF-CEM leukemia 93.9%

CC(=O)c1cc(C(=O)c2ccc3c(c2)NC(=O)CO3)n2ccc3ccccc3c12
inactive: SK-MEL-2 melanoma 107% | SN12C renal 86.1% | UO-31 renal 59% | ACHN renal 50% | CAKI-1 renal 55.4% | A498 renal 97.3% | CCRF-CEM leukemia 82.9% | MOLT-4 leukemia 66.8%

O=c1oc2ccc(-c3ccc(F)cc3F)cc2c(=O)n1-c1ccc(Cl)c(C(F)(F)F)c1
active: SK-MEL-2 melanoma -62% | SN12C renal -15% | UO-31 renal -3.08% | ACHN renal -10.9% | CAKI-1 renal -15.8% | A498 renal -17.6% | CCRF-CEM leukemia -5.71% | MOLT-4 leukemia -8.23%

COc1cccc(-c2nn(-c3ccccc3)cc2-c2ccnc(NCCCNC(=O)Nc3ccc(F)cc3)c2)c1
inactive: EKVX NSCLC 20.7% | SN12C renal 23.6% | UO-31 renal 17.7% | TK-10 renal 49.8% | ACHN renal 20.6% | CAKI-1 renal 19.2% | A498 renal 58%
active: CCRF-CEM leukemia -26.7%

O=C(Nc1ccc(OCc2ccccc2)cc1)Nc1ccc(Cl)c(C(F)(F)F)c1
inactive: TK-10 renal 21%
active: EKVX NSCLC 5.04% | SN12C renal 2.86% | UO-31 renal -1.46% | ACHN renal 0.776% | CAKI-1 renal 3.68% | A498 renal -15.1% | CCRF-CEM leukemia -23.4%

N[C@@H](CSSC[C@H](N)C(=O)Nc1ccc(OCC2CCCC2)cc1)C(=O)Nc1ccc(OCC2CCCC2)cc1
active: SK-MEL-2 melanoma -93% | SN12C renal -98.5% | UO-31 renal -100% | TK-10 renal -95.5% | ACHN renal -100% | CAKI-1 renal -99.1% | A498 renal -85.4% | CCRF-CEM leukemia -60.5%

CN1C(=O)N(C)C2SC(N/N=C/c3ccc(F)cc3)=NC21 (stereo not given)
inactive: SK-MEL-2 melanoma 26.5% | SN12C renal 52.5% | UO-31 renal 47.7% | TK-10 renal 72.4% | ACHN renal 60.1% | CAKI-1 renal 46.3% | A498 renal 57.6% | CCRF-CEM leukemia 40.3% | MOLT-4 leukemia 45.4%

COc1cc2oc(-c3cccc(C(=O)Nc4ccc(Cl)cc4)c3)cc(=O)c2c(OCCNC(=O)CNC(=O)OC(C)(C)C)c1OC
inactive: SK-MEL-2 melanoma 78.4% | SN12C renal 53.5% | UO-31 renal 49.7% | TK-10 renal 83.9% | ACHN renal 61.3% | CAKI-1 renal 34.2% | A498 renal 118% | CCRF-CEM leukemia 49.4% | MOLT-4 leukemia 41.1%

— PubChem BioAssay (NCI)
